Among the data in PubChem BioAssay (EPA / NIEHS) are outcome and AC50 values, retold here.

Read-out in test [1]: Monokine induced gamma interferon (MIG), CXCL9 (gene 4283)
The test can be described thus: BSK_3C_MIG: BioMAP Diversity Plus: 3C Assay for Monokine induced gamma interferon (MIG) Biomarker Activity (AID 2283021). The following applies: primary human endothelial cells (HUVEC); actives raise or lower the signal. The method in brief:
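HUVEC primary endothelial cultures dosed with chemical; MIG quantified by ELISA at 24 h. Data fitted bidirectionally against DMSO control, with parallel SRB total-protein staining for cytotoxicity.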

A short description of test [2]: BSK_3C_SRB: Viability Assessment in the BioMAP Diversity Plus: 3C Assay (AID 2283023).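 Note: fitted both ways against DMSO so a hit may be signal rise or drop.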 The following applies: primary human endothelial cells (HUVEC). A digest of the protocol: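 Primary human umbilical vein endothelial cells in the 3C system were read 24 h after compound dosing. Total protein was stained with 0.1% sulforhodamine B after 10% TCA fixation and read at 560 nm, with bidirectional fitting against DMSO as baseline.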

Read-out in test [3]: Matrix Metallopeptidase 1 (MMP1), MMP1 (gene 4312)
Briefly: BSK_BE3C_MMP1: BioMAP Diversity Plus: BE3C Assay for Matrix Metallopeptidase 1 (MMP1) Biomarker Activity (AID 2283024). The following applies: primary human bronchial epithelial cells; actives raise or lower the signal. A digest of the protocol:
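Human primary bronchial epithelial cells (BE3C system) dosed for 24 h; MMP-1 quantified by ELISA. Bidirectional fit against DMSO; cytotoxicity tracked in parallel cultures by SRB total-protein staining.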

A short description of test [4]: BSK_3C_Vis: BioMAP Diversity Plus: 3C Assay for Morphology Visualization (AID 2283025).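 For AC50: light microscopy image of cell morphology used as background control.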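 Note: fitted both ways so gain or loss versus DMSO counts.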 The following applies: primary human endothelial cells (HUVEC). The method in brief: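 Human umbilical vein endothelial cell morphology was inspected by light microscopy 24 h after chemical dosing; scored bidirectionally relative to DMSO.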
Read-out in test [5]: Pselectin, SELP (gene 6403)
The test can be described thus: BSK_4H_Pselectin: BioMAP Diversity Plus: 4H Assay for Pselectin Biomarker Activity (AID 2283026). The following applies: primary human endothelial cells (HUVEC); actives raise or lower the signal. A digest of the protocol:
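Primary human umbilical vein endothelial cells were treated 24 h, and cell-surface P-selectin was then quantified by ELISA. Bidirectional fit versus DMSO; cytotoxicity checked in parallel cultures by SRB total-protein staining.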

A short description of test [6]: BSK_4H_SRB: Viability Assessment in the BioMAP Diversity Plus: 4H Assay (AID 2283027). The following applies: primary human endothelial cells (HUVEC). A digest of the protocol:
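Human umbilical vein endothelial cells, 24 h after chemical dosing; total protein measured by 0.1% sulforhodamine B staining after 10% TCA fixation, read at 560 nm. Bidirectional fitting against DMSO.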

Test [7] can be described thus: BSK_BE3C_SRB: Viability Assessment in the BioMAP Diversity Plus: BE3C Assay (AID 2283028). The following applies: primary human bronchial epithelial cells. The method in brief:
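Human primary bronchial epithelial cells were exposed to test chemicals for 24 h. Total protein in parallel cultures was then measured by staining with 0.1% sulforhodamine B after 10% TCA fixation, with absorbance read at 560 nm. Activity was fitted bidirectionally against DMSO.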

Read-out in test [8]: Thrombomodulin, THBD (gene 7056)
Briefly: BSK_3C_Thrombomodulin: BioMAP Diversity Plus: 3C Assay for Thrombomodulin Biomarker Activity (AID 2283029). The following applies: primary human endothelial cells (HUVEC); actives raise or lower the signal. A digest of the protocol: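 Human umbilical vein endothelial cells were exposed to chemicals for 24 h; cell-surface thrombomodulin quantified by ELISA, with bidirectional fitting against DMSO baseline.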

Read-out in test [9]: Urokinase-type plasminogen activator receptor (uPAR), PLAUR (gene 5329)
Briefly: BSK_4H_uPAR: BioMAP Diversity Plus: 4H Assay for Urokinase-type plasminogen activator receptor (uPAR) Biomarker Activity (AID 2283030). The following applies: primary human endothelial cells (HUVEC); actives raise or lower the signal. A digest of the protocol:
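Primary human umbilical vein endothelial cells were exposed to chemical for 24 h before cell-surface uPAR was quantified by ELISA. Activity was fitted bidirectionally against the DMSO negative control baseline.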

Read-out in test [10]: Vascular endothelial growth factor receptor 2 (Homo sapiens) (UniProt P35968)
The test can be described thus: BSK_4H_VEGFRII: BioMAP Diversity Plus: 4H Assay for Vascular endothelial growth factor receptor 2 (VEGFR2) Biomarker Activity (AID 2283031). The following applies: primary human endothelial cells (HUVEC); actives raise or lower the signal. The method in brief: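 Primary human umbilical vein endothelial cells in the BioMAP 4H system were dosed with test chemical, and 24 h later VEGFRII was measured by ELISA. Activity was fitted bidirectionally against DMSO as negative control and baseline.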

Read-out in test [11]: Human Leukocyte Antigen - DR isotype (HLADR), HLA-DRA (gene 3122)
Briefly: BSK_BE3C_HLADR: BioMAP Diversity Plus: BE3C Assay for Human Leukocyte Antigen - DR isotype (HLADR) Biomarker Activity (AID 2283032). The following applies: primary human bronchial epithelial cells; actives raise or lower the signal. The method in brief: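 Human primary bronchial epithelial cells (BE3C system) exposed to compound for 24 hours; cell-surface HLA-DR measured by ELISA, fitted bidirectionally relative to DMSO. Total protein by SRB in parallel cultures tracked cytotoxicity.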

Read-out in test [12]: Vascular cell adhesion molecule 1 (VCAM1), VCAM1 (gene 7412)
The test can be described thus: BSK_4H_VCAM1: BioMAP Diversity Plus: 4H Assay for Vascular cell adhesion molecule 1 (VCAM1) Biomarker Activity (AID 2283033). The following applies: primary human endothelial cells (HUVEC); actives raise or lower the signal. A digest of the protocol: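 Primary human umbilical vein endothelial cells, 4H stimulation system, treated for 24 h; cell-surface VCAM-1 quantified by ELISA. Bidirectional fitting against DMSO; cytotoxicity tracked by SRB total-protein staining in parallel cultures.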

Read-out in test [13]: Interferon-gamma inducible Protein 10 (IP10), CXCL10 (gene 3627)
The test can be described thus: BSK_BE3C_IP10: BioMAP Diversity Plus: BE3C Assay for Interferon-gamma inducible Protein 10 (IP10) Biomarker Activity (AID 2283034). The following applies: primary human bronchial epithelial cells; actives raise or lower the signal. The method in brief:
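Primary human bronchial epithelial cells, with IP-10 measured by ELISA 24 hours after chemical dosing. Bidirectional fit against DMSO; cytotoxicity checked by SRB total protein staining in parallel cultures.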

Read-out in test [14]: Monokine induced gamma interferon (MIG), CXCL9 (gene 4283)
Briefly: BSK_BE3C_MIG: BioMAP Diversity Plus: BE3C Assay for Monokine induced gamma interferon (MIG) Biomarker Activity (AID 2283035). The following applies: primary human bronchial epithelial cells; actives raise or lower the signal. The method in brief: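 Primary human bronchial epithelial cells treated for 24 h; MIG levels measured by ELISA, fitted bidirectionally versus DMSO. Parallel SRB total-protein staining assessed cytotoxicity.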

Read-out in test [15]: Transforming growth factor beta 1 (TGFb1), TGFB1 (gene 7040)
The test can be described thus: BSK_BE3C_TGFb1: BioMAP Diversity Plus: BE3C Assay for Transforming growth factor beta 1 (TGFb1) Biomarker Activity (AID 2283036). The following applies: primary human bronchial epithelial cells; actives raise or lower the signal. A digest of the protocol:
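Primary human bronchial epithelial cells dosed with chemical; TGF-b1 measured by ELISA 24 h after dosing. Bidirectional curve fitting against DMSO negative control; SRB total-protein staining in parallel cultures gauged cytotoxicity.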

Read-out in test [16]: Plasminogen activator inhibitor-1 (PAI1), SERPINE1 (gene 5054)
The test can be described thus: BSK_BE3C_PAI1: BioMAP Diversity Plus: BE3C Assay for Plasminogen activator inhibitor-1 (PAI1) Biomarker Activity (AID 2283037). The following applies: primary human bronchial epithelial cells; actives raise or lower the signal. A digest of the protocol: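 Primary human bronchial epithelial cells (BE3C system) exposed 24 h; PAI-1 quantified by ELISA. Parallel sulforhodamine B staining of total protein flags cytotoxicity. Bidirectional fit versus DMSO.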

Read-out in test [17]: urokinase plasminogen activator (uPA), PLAU (gene 5328)
Briefly: BSK_BE3C_uPA: BioMAP Diversity Plus: BE3C Assay for urokinase plasminogen activator (uPA) Biomarker Activity (AID 2283038).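 Note: uPA protein level quantified by ELISA in cell cultures; uPA read one day after compound addition.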 The following applies: primary human bronchial epithelial cells; actives raise or lower the signal. A digest of the protocol: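 Human primary bronchial epithelial cells were exposed to chemical for 24 h, then uPA levels were measured by ELISA. Responses were fitted bidirectionally against DMSO as negative control and baseline. Parallel SRB staining of total protein gauged overt cytotoxicity.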

Read-out in test [18]: Urokinase-type plasminogen activator receptor (uPAR), PLAUR (gene 5329)
The test can be described thus: BSK_BE3C_uPAR: BioMAP Diversity Plus: BE3C Assay for Urokinase-type plasminogen activator receptor (uPAR) Biomarker Activity (AID 2283039).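 For outcome: cells exposed to compound for one day before measurement.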 The following applies: primary human bronchial epithelial cells; actives raise or lower the signal. A digest of the protocol: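 Primary human bronchial epithelial cells dosed for 24 h; uPAR quantified by ELISA with bidirectional fitting against DMSO. Overt cytotoxicity assessed in parallel cultures by SRB total-protein staining (0.1% SRB, 560 nm).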

Read-out in test [19]: Interleukin-6 (IL6), IL6 (gene 3569)
Briefly: BSK_CASM3C_IL6: BioMAP Diversity Plus: CASM3C Assay for Interleukin-6 (IL6) Biomarker Activity for (AID 2283040). The following applies: primary human coronary artery smooth muscle cells; actives raise or lower the signal.

Read-out in test [20]: Tissue plasminogen activator (tPA), PLAT (gene 5327)
The test can be described thus: BSK_BE3C_tPA: BioMAP Diversity Plus: BE3C Assay for Tissue plasminogen activator (tPA) Biomarker Activity (AID 2283041).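 Note: tPA level quantified by ELISA one day after compound addition.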 The following applies: primary human bronchial epithelial cells; actives raise or lower the signal. A digest of the protocol: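 Primary human bronchial epithelial cells in the BE3C system, exposed to compound for 24 h. tPA was quantified by ELISA; DMSO served as baseline, with gain or loss of signal fitted. Cytotoxicity checked in parallel cultures by SRB total-protein staining.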

Calls of active or inactive are those of the source. Rule for the calls: active = hit-call score of the fitted dose curve at least 0.9, where 1 is the maximum; inactive = score below 0.9.

As usually defined, the AC50 is the midpoint of the concentration-response curve, whichever way the signal moves. `COP(=S)(OC)Oc1ccc([N+](=O)[O-])c(C)c1`: the result in [1], in [3], in [5], in [6], in test [7] and in test [8] was inactive. Besides, the result in test [9], in test [10], in [12], in test [13], in test [14] and in [15] was inactive. Also, the result in test [16], in test [17], in [18], in [19] and in test [20] was inactive. Further, the AC50 is 16.5 µM (active) in test [2], 39 µM (active) in test [4] and 20 µM (active) in test [11].

For the compound `N#CN=C1SCCN1Cc1ccc(Cl)nc1`, the result in [1], in [2], in test [3], in test [4], in [5] and in test [6] was inactive. The result in [7], in test [8], in test [9], in test [10], in test [11] and in test [12] was inactive. The result in [13], in [14], in [15], in [16], in test [17] and in test [18] was inactive. Also, the outcome in [19] and in test [20] was inactive.

`CCCN(CC)CC1COC2(CCC(C(C)(C)C)CC2)O1` (stereo not given): the result in test [1], in test [2], in test [3], in test [4], in [5] and in [6] was inactive. The outcome in [7], in [8], in [9], in test [10], in [11] and in [12] was inactive. For the same compound, the outcome in test [13], in [14], in [15], in test [16], in [17] and in test [19] was inactive. Besides, the outcome in test [20] was inactive. In test [18], the AC50 was 1.77 µM (active).

With `Clc1nc(Cl)nc(Nc2ccccc2Cl)n1`, the outcome in test [1], in test [2], in [3], in test [4], in [5] and in test [6] was inactive. Besides, the outcome in [7], in [8], in test [9], in test [10], in [11] and in test [12] was inactive. In addition, the result in test [13], in [14], in [15], in test [16], in test [17] and in test [19] was inactive. In addition, the outcome in test [20] was inactive. For the same compound, the AC50 in test [18] was 0.293 µM (active).

As for `O=P(O)(O)CCCl`, the outcome in test [1], in test [2], in [3], in test [4], in test [5] and in [6] was inactive. The result in test [7], in test [8], in test [9], in [10], in test [11] and in test [12] was inactive. Moreover, the outcome in test [13], in [14], in test [15], in test [16], in test [17] and in test [18] was inactive. Further, the outcome in [19] and in test [20] was inactive.
